A selection: hits, their analogues and other compounds. The true share with any hit is near 0.87%.
WRN helicase inh-1 = WRN helicase (human) inhibition. 0.46% of 360,000 active. Potency, µM (doses to about 114 µM), actives largely listed as inhibitors. Q14191. WRN helicase unwinding, fluorescent forked duplex, kinetic; also: nearly all actives have a fitted effect of over 55% in size
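Primary qHTS, 1536-well format. 20 nM WRN + compound, 15 min RT; start with 100 nM forked fluorophore/quencher duplex, 2 mM ATP (final); kinetic read ex 525/em 598 nm.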
FEN1 inh-1 = human FEN1 inhibition; 0.35% of 390,000 active; P39748; Recombinant FEN1 flap cleavage, fluorescence, 15 min; Potency, µM (series often up to 114 µM), usual class: inhibitors; also: nearly all actives have a fitted effect of over 65% in size
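With each library titrated from low to high concentration, compounds met 10 nM FEN1 for 15 min at room temperature before 50 nM substrate was added; readings at 0 and 15 min fed four-parameter Hill curve fits.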
APE1 inh-1 = inhibitors of human APE1 endonuclease; 0.35% of 350,000 active; AID 2517; Potency, µM (series often up to 65.8 µM), actives largely listed as inhibitors; P27695; recombinant APE1, TAMRA/BHQ-2 abasic DNA cleavage fluorescence; also: nearly all actives have a fitted effect of over 55% in size
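Incision of a quenched TAMRA/BHQ-2 THF abasic-site duplex (50 nM) by 0.75 nM APE1, after 15 min compound preincubation, measured as fluorescence increase over three 60 s reads. Values normalized to buffer, DMSO and NSC13755 control wells.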
RECQ1 inh-1 = RECQ1 (human) helicase inhibition; P46063; AID 2549; RECQ1 DNA unwinding, red fluorescence kinetic read; 0.54% of 240,000 active; Potency, µM (highest dose often 57.3 µM), hits mostly inhibitors; also: nearly all actives have a fitted effect of over 30% in size
Target sequence (P46063 whole entry, looked up): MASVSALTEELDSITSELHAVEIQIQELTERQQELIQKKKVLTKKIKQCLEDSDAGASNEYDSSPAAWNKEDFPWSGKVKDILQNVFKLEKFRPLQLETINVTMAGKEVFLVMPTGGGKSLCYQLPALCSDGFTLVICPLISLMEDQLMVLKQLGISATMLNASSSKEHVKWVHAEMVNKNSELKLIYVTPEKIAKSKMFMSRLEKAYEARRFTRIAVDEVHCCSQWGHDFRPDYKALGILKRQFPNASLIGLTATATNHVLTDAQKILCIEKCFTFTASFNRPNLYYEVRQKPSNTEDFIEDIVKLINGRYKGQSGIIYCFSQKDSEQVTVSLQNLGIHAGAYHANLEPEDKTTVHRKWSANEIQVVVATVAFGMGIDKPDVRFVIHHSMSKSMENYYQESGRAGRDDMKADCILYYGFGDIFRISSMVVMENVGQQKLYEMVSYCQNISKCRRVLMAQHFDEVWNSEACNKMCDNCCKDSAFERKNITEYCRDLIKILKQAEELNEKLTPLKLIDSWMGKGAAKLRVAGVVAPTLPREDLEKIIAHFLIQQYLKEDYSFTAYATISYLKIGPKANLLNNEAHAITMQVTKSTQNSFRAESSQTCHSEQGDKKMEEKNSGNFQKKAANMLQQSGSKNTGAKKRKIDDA
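RECQ1T1 50 nM; forked duplex (20 bp + 30-nt ss tails) 200 nM, ATP 2 mM final; pH 8.0, 2 mM MgCl2, 2.5 ug/ml poly(dI-dC); 15 min compound preincubation; discontinuous kinetic read over 2 h at RT.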
BLM helicase inh-1 = inhibitors of human Bloom syndrome helicase BLM; recombinant BLM DNA unwinding, fluorescence dequenching; Potency, µM (top dose mostly 56.1 µM), hits mostly inhibitors; 0.2% of 350,000 active; AID 2528; also: nearly all actives have a fitted effect of over 35% in size
APE1 dye cs = displaces fluorescent dye from DNA, flagging APE1 artifacts | shares compounds with APE1 inh-1 | DNA fluorescent dye displacement counterscreen, fluorescence | Potency, µM (series often up to 28.5 µM), hits mostly inhibitors | 7% of 480 active | AID 2564;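 also: loss of thiazole orange fluorescence as the dye is displaced from duplex DNA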
Endo IV inh = Endo IV (E. coli) inhibition counter-screen; Potency, µM (top dose mostly 27.1 µM), most hits filed as inhibitors; shares compounds with APE1 inh-1; E. coli Endo IV, fluorogenic AP-site DNA cleavage; 4% of 560 active; AID 2565
APE1 inh-2 = confirmation of inhibitors of human APE1 endonuclease; Potency, µM (titrated, usually from 57.1 µM), most hits filed as inhibitors; purified APE1, fluorogenic abasic-site DNA cleavage; shares compounds with APE1 inh-1; 44% of 750 active; also: nearly all actives have a fitted effect of over 30% in size
APE1 FP inh = compounds that displace a DNA probe from human APE1. AID 2573. 7% of 480 active. shares compounds with APE1 inh-1. APE1 binding to TAMRA-labelled double-stranded DNA, fluorescence polarization displacement. Potency, µM (series often up to 28.5 µM), usual class: inhibitors
RECQ1 inh-2 = blocks human RECQ1 DNA unwinding; shares compounds with RECQ1 inh-1; recombinant RECQ1 DNA unwinding, red fluorescence; Potency, µM (highest dose often 119 µM), usual class: inhibitors; 15% of 1,100 active; AID 504841; also: nearly all actives have a fitted effect of over 50% in size
FEN1 inh-2 = confirmation of human FEN1 inhibitors. 79% of 880 active. shares compounds with FEN1 inh-1. FEN1 flap cleavage, TAMRA/BHQ2 fluorogenic DNA substrate. Potency, µM, most hits filed as inhibitors. AID 720498; also: nearly all actives have a fitted effect of over 60% in size
WRN helicase inh-2 = WRN helicase inhibition, cherry-pick retest | shares compounds with WRN helicase inh-1 | WRN helicase DNA unwinding, fluorescence kinetic | 63% of 610 active | Potency, µM (doses to about 57.1 µM), most hits filed as inhibitors | AID 720497; also: nearly all actives have a fitted effect of over 65% in size
TO DNA binding = binds DNA, flagged in WRN inhibitor counterscreen; 10% of 610 active; thiazole orange DNA binding displacement, fluorescence; Potency, µM (series often up to 57.1 µM), actives largely listed as inhibitors; shares compounds with WRN helicase inh-1;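 also: drop in dye fluorescence marks compound binding to DNA; nearly all actives have a fitted effect of over 60% in size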
BLM helicase inh-2 = BLM helicase inhibition, WRN selectivity check; Recombinant BLM helicase DNA unwinding, red fluorescence; 60% of 610 active; AID 720503; Potency, µM (top dose mostly 57.1 µM), hits mostly inhibitors; shares compounds with WRN helicase inh-1; also: nearly all actives have a fitted effect of over 60% in size
Each line names hits and unclear results; the compound was inactive in the other large screens (follow-up assays come after a bar, where shown). Calls follow the shape of the dose curve; as a rule, active = well fitted curve in the direction sought with a large enough effect; inconclusive = small, poorly fitted or top-dose-only effect, or another doubt; inactive = no such curve, though single readings can be large; an effect the other way counts as inactive or inconclusive.

O=c1[nH]c(=O)n(Cc2ccco2)c(O)c1C=NCc1cccs1	none
CN1C(=O)/C(=C/C=C/c2ccco2)C(=O)NC1=S	WRN helicase inh-1 35µM, FEN1 inh-1 20µM, APE1 inh-1 25µM, RECQ1 inh-1 inconclusive | APE1 dye cs inactive | Endo IV inh inactive | APE1 inh-2 14µM | APE1 FP inh inactive | WRN helicase inh-2 15µM | TO DNA binding inactive | BLM helicase inh-2 8.6µM
c1c[nH]cn1	none (no result: WRN helicase inh-1, FEN1 inh-1, BLM helicase inh-1)
Cc1cc(/C=C2\C(=O)NC(=O)N(Cc3ccccc3Cl)C2=O)c(C)n1-c1ccc(C(=O)O)cc1	WRN helicase inh-1 56µM, APE1 inh-1 11µM, RECQ1 inh-1 inconclusive | APE1 dye cs inactive | Endo IV inh inactive | APE1 inh-2 13µM | APE1 FP inh inconclusive
[O-][Cl+]O	none (no result: WRN helicase inh-1, FEN1 inh-1, BLM helicase inh-1)
O=C1NC(=O)N(c2ccccc2)C(=O)/C1=C/C=C/c1ccco1	WRN helicase inh-1 inconclusive, FEN1 inh-1 inconclusive, APE1 inh-1 inconclusive, RECQ1 inh-1 inconclusive
O=c1[nH]c(=S)n(Cc2ccco2)c(O)c1C=NCc1cccs1	WRN helicase inh-1 inconclusive, APE1 inh-1 inconclusive, RECQ1 inh-1 inconclusive | APE1 dye cs inactive | Endo IV inh inactive | APE1 inh-2 inactive | APE1 FP inh inactive | RECQ1 inh-2 inactive
CC(c1ccccc1)n1cncc1C(=O)O (stereo unspecified)	APE1 inh-1 inconclusive | APE1 inh-2 inactive
[CH3][Hg][Cl]	none (no result: WRN helicase inh-1, FEN1 inh-1, BLM helicase inh-1)
Cc1cc(/C=C2\C(=O)NC(=O)N(Cc3ccco3)C2=O)c(C)n1-c1ccc(C(=O)O)cc1	WRN helicase inh-1 inconclusive, APE1 inh-1 14µM | APE1 dye cs inactive | Endo IV inh inactive | APE1 inh-2 inconclusive | APE1 FP inh inactive
CC[N+](=O)[O-]	none (no result: WRN helicase inh-1, FEN1 inh-1, BLM helicase inh-1)
Cc1cc(/C=C2\C(=O)NC(=O)N(c3ccc(F)cc3)C2=O)c(C)n1-c1ccc(C(=O)O)cc1	none
Cc1ccc(OCCn2cccc2/C=C2/C(=O)NC(=O)N(Cc3ccco3)C2=O)cc1	WRN helicase inh-1 inconclusive, FEN1 inh-1 inconclusive, RECQ1 inh-1 inconclusive
Cc1coc2c1CCC(C)C2 (stereo unspecified)	none (no result: WRN helicase inh-1, FEN1 inh-1, BLM helicase inh-1)
Cn1cccc1/C=C1\C(=O)NC(=O)N(Cc2ccco2)C1=O	WRN helicase inh-1 40µM, FEN1 inh-1 inconclusive, APE1 inh-1 14µM, RECQ1 inh-1 inconclusive | APE1 dye cs inactive | Endo IV inh inactive | APE1 inh-2 4.5µM | APE1 FP inh inactive | WRN helicase inh-2 19µM | TO DNA binding inactive | BLM helicase inh-2 8.6µM
O=C1NC(=O)N(Cc2ccco2)C(=O)/C1=C/C=C/c1ccco1	WRN helicase inh-1 20µM, FEN1 inh-1 25µM, APE1 inh-1 2.8µM, RECQ1 inh-1 10µM | APE1 dye cs inactive | Endo IV inh inactive | APE1 inh-2 5µM | APE1 FP inh inconclusive | FEN1 inh-2 43 | WRN helicase inh-2 11µM | TO DNA binding inactive | BLM helicase inh-2 6.1µM
CN1CCN2c3ccc(N)cc3CC3(C(=O)NC(=O)NC3=O)C2C1 (stereo unspecified)	WRN helicase inh-1 inconclusive, APE1 inh-1 inconclusive | APE1 inh-2 inconclusive
O=C1NC(=O)N(Cc2ccc(F)cc2)C(=O)/C1=C\c1ccoc1	WRN helicase inh-1 32µM, FEN1 inh-1 inconclusive, APE1 inh-1 28µM, RECQ1 inh-1 25µM | APE1 dye cs inactive | Endo IV inh inactive | APE1 inh-2 16µM | APE1 FP inh inactive | WRN helicase inh-2 5.4µM | TO DNA binding inactive | BLM helicase inh-2 3µM
NC(=O)c1ccc(N=Cc2c(O)n(Cc3ccco3)c(=O)[nH]c2=O)cc1	WRN helicase inh-1 50µM, FEN1 inh-1 40µM, APE1 inh-1 32µM, RECQ1 inh-1 inconclusive, BLM helicase inh-1 inconclusive | APE1 dye cs inconclusive | Endo IV inh inactive | APE1 inh-2 40µM | APE1 FP inh inactive | RECQ1 inh-2 inconclusive
C[n+]1c2cc(N)ccc2cc2ccc(N)cc21	WRN helicase inh-1 18µM, FEN1 inh-1 8.9µM (no result: APE1 inh-1) | Endo IV inh inactive | APE1 inh-2 6.3µM | APE1 FP inh inactive | WRN helicase inh-2 11µM | BLM helicase inh-2 12µM
COc1ccc(/C=C2/C(=O)NC(=O)N(Cc3ccco3)C2=O)cc1	none (no result: WRN helicase inh-1, FEN1 inh-1)
ClCc1ccccn1	none (no result: WRN helicase inh-1, FEN1 inh-1, BLM helicase inh-1)
CCOC(=O)C1CCN(/C=C2/C(=O)NC(=O)N(Cc3ccco3)C2=O)CC1	WRN helicase inh-1 inconclusive, APE1 inh-1 14µM, RECQ1 inh-1 inconclusive | APE1 dye cs inactive | Endo IV inh inactive | APE1 inh-2 3.2µM | APE1 FP inh inconclusive

Source: PubChem BioAssay (National Center for Advancing Translational Sciences (NCATS))
